High-throughput results from PubChem BioAssay.
In the library only some 1.7% were active in any assay of this set; here they are far more common.
Fh CTSL1 inh: cathepsin L1 inhibition, PFM18AAP counter-screen | recombinant F. hepatica cathepsin L1, Z-Leu-Arg-MCA fluorescence | inhibition, % at 5.96 µM | hit rate 0.49% among 300,000;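 active means inhibition above the mean of all tested compounds plus 3 SD, set per screening campaign, cut at about 17% in these data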;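 further: 0% = plate median of test compound wells and 100% = 1 µM Z-Phe-Ala-diazomethylketone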
LANA-H2B inh: blocks KSHV LANA binding to histone H2A/H2B | Q9QR71 | cell-free LANA-H2A/H2B peptide, fluorescence polarization | inhibition, % (no concentration beside the values) | hit rate 0.6% among 320,000; in the data active means inhibition mostly above about 10%, no sharp cut-off; inactive means mostly below about 6.7%
HDAC3 inhib: inhibitors of human histone deacetylase 3 | O15379 | recombinant HDAC3, fluorogenic peptide/trypsin coupled, fluorescence | inhibition, % at 8.3 µM | hit rate 0.15% among 320,000 | AID 2718; in the data active means inhibition above about 26%, passing the limit was not always enough
m5-HT2A agonist: activates the mouse 5-HT2A serotonin receptor; P35363; CHO-K1 mHTR2A beta-arrestin complementation, luminescence; percent of 30 µM serotonin response; activation, % at 7.6 µM; hit rate 0.66% among 360,000;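 active means activation above a run cutoff, the mean activation of all tested compounds plus 3 SD, cut at about 14% in these data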;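 further: 0% = plate median of compound wells and 100% = 30 µM serotonin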
* marks the source's active call; other numbers are inactive results; / = no result given; + = active, no number.

SMILES	Fh CTSL1 inh	LANA-H2B inh	HDAC3 inhib	m5-HT2A agonist
O=C(c1cc2cc(Br)ccc2o1)N1CCOCC1	2.7	-0.6	6.1	-0.2
CCCC(C(=O)O)N1C(=O)/C(=C/c2cccn2C)SC1=S (configuration not stated)	9.8	-26.1	10.6	-2.9
COc1ncc(-c2c(-c3ccccc3OC)sc3ccccc23)cn1	/	/	/	-2.6
CC(NCC(=O)Nc1ccccc1C(=O)NC1CC1)c1cccc(C(F)(F)F)c1 (configuration not stated)	/	11.2*	1.4	-1.4
O=S(c1ccccc1O)S(=O)c1ccccc1O (configuration not stated)	/	/	/	4.5
CCN(C(=O)COC(=O)c1ccc(O)cc1O)c1c(N)n(Cc2ccccc2)c(=O)[nH]c1=O	/	15.3	-0.4	-7.7
CCCNC(=O)C(Sc1ccccc1)c1ccccc1 (configuration not stated)	35.5*	1.8	-1.7	-6.3
CCOc1c(Cl)cc(/C=N/NC(N)=S)cc1OC	25.9*	1.0	7.1	1.8
CC[C@]12c3[nH]c4ccccc4c3CCN1C(=O)C(CC(=O)NCC13CC4CC(CC(C4)C1)C3)C[C@@H]2C(=O)N1CCN(C(=O)C2CC2)CC1 (some centres not stated)	/	+	4.6	0.3
CCOC(=O)C1=C(C)N[C@@]2(O)c3ccccc3C(=O)[C@@]12O	-0.7	-10.8	-0.2	2.9
Cc1nn(S(=O)(=O)c2ccc(Cl)cc2)c(C)c1Sc1ccc([N+](=O)[O-])cc1	-5.2	11.9*	-10.7	2.2
CN(CC(=O)Nc1ccc(F)c(F)c1F)C(=O)C1(c2ccccc2)CC1	/	/	/	1.7
COc1cccc(C(=O)Nc2ccc(NC(C)=O)cn2)c1	20.4*	-3.3	3.8	2.2
COc1ccc(Cl)cc1CC=NNC(=O)c1ccncc1	/	/	/	-3.0
CC(C)NC(=O)C1(C)CN(S(C)(=O)=O)CC(=O)N1Cc1cccc(F)c1 (configuration not stated)	/	/	/	0.0
O=C(NC12CC3CC(CC(C3)C1)C2)c1cncc(Br)c1	3.2	-4.9	-5.4	6.4
COc1cc(NC(=S)NC(=O)c2cccs2)ccc1NC(=O)C(C)C	0.0	36.5*	-7.6	-0.5
COc1ccc(C(=O)n2cnc(N)n2)cc1	-1.3	0.3	70.7*	1.1
CCOc1ccc(/C=N/OCC(=O)Nc2ccc3c(c2)OCO3)cc1	-4.3	-2.4	3.7	-1.0
CC(C)[C@H](NC(=O)c1ccccc1)C(=O)OCC(=O)c1ccc(S(=O)(=O)N2CCCCC2)cc1	34.7*	0.6	11.8	4.8
O=C(Nc1ccc2oc(-c3ccncc3)nc2c1)c1ccccc1	2.9	2.6	-0.9	1.1
CC(C)[C@H](NS(=O)(=O)c1ccccc1F)C(=O)NC1CCCCC1	/	-0.6	0.3	1.5
CC(NCC(=O)NCC(=O)Nc1ccc(F)cc1)c1cccc(C(F)(F)F)c1 (configuration not stated)	/	-0.7	3.6	-7.0
CCOc1ccc(N(C)S(=O)(=O)c2ccc(-c3ccc(=O)[nH]n3)s2)cc1	40.4*	15.1*	0.4	6.3
O=C(CSC1=NCCS1)NC(NC(=O)CSC1=NCCS1)c1ccccc1	7.4	15.6*	-8.9	-1.8
SMILES	Fh CTSL1 inh	LANA-H2B inh	HDAC3 inhib	m5-HT2A agonist
Cc1ccc(OCc2nnc(SC(C)C(=O)O)n2Cc2ccccc2)cc1 (configuration not stated)	-3.3	10.7*	-2.4	-3.7
CC(C)CN(C#N)c1nc(N2CCOCC2)nc(N2CCOCC2)n1	-0.7	0.1	-3.6	-0.9
C[C@]12c3[nH]c4ccccc4c3CCN1C(=O)C(CC(=O)NCc1cccc(C(F)(F)F)c1)C[C@@H]2C(=O)N1CCOCC1 (some centres not stated)	/	+	5.0	-0.1
CC[C@]12c3[nH]c4ccccc4c3CCN1C(=O)C(CC(=O)NC(C)(C)C)C[C@@H]2C(=O)N1CCN(C(=O)C2CC2)CC1 (some centres not stated)	/	182.6*	-5.8	-1.4
COc1ccc(NC(=O)Nc2cccc3c2O[C@H](CN(C)C(=O)Nc2ccc(C(F)(F)F)cc2)[C@@H](C)CN([C@H](C)CO)C3=O)cc1	/	2.0	-1.6	3.7
O=C(Nc1ccc(Oc2ccccc2)nc1)C1CCCCN1Cc1ccc(OCCO)cc1 (configuration not stated)	2.2	-1.4	0.3	-2.9
O=C(COc1ccccc1)Nc1nccs1	11.0	28.2*	-3.7	-1.8
C=CCSc1nnc(-c2sc(-c3ccccc3)nc2C)n1C	-0.1	-0.2	-49.5	-2.6
Cc1cc(C)c(NC(=O)COC(=O)c2ccc([N+](=O)[O-])s2)c(C)c1	6.8	7.4	4.4	-1.8
Cc1ccccc1S(=O)(=O)N1[C@@H](c2ccccc2)C(C(=O)O)=CC[C@H]1c1ccc(Cl)cc1	8.1	-1.1	-8.4	3.1
CN(Cc1ccc(F)cc1)C(=O)c1cc(S(=O)(=O)N2CCCCC2)ccc1N1CCOCC1	/	/	/	2.3
NC(=O)Cn1c(O)c(N=NC(=O)CNC(=O)/C=C/c2ccccc2)c2ccccc21	-2.2	23.2*	-1.9	0.7
